Each sequence was assayed against GHSR (assay: pooled miR-30 sensor sort-seq; sequence = guide strand). Conditions: shRNA.
ATCTGAGCAATCTCCAAGGAGC showed a sensor-assay potency score (higher = more potent) of -1.45. Sequence TTGCTTGTGGTTCTGGTCCCTG has a sensor-assay potency score (higher = more potent) of -0.711. In the case of TTGGACATGATGTTGTACAGAA, the sensor-assay potency score (higher = more potent) is reported as 0.099. TAGAAGAGGACAAAGGACACGA gave a sensor-assay potency score (higher = more potent) of 0.735. Sequence TGGAAAATAAATATCGCCCTAC has a sensor-assay potency score (higher = more potent) of -0.395. TTTGCAGAGGAGGTCGCCGAAG showed a sensor-assay potency score (higher = more potent) of -1.38. Sequence AAGTCTGAACACTGCCACCCGG has a sensor-assay potency score (higher = more potent) of -1.26. For TAGCGCTCGACGCTCAGCGCTG, the sensor-assay potency score (higher = more potent) was -1.17. TTTCACGGTTTGCTTGTGGTTC showed a sensor-assay potency score (higher = more potent) of -0.265.

The sequences below were run against GINS3 in the same assay as above. Conditions: shRNA.
TACAAGGTCAACCAGCTCCTAT showed a sensor-assay potency score (higher = more potent) of -1.16. With TTTGTGGCTAGTGAAACTGTAC the sensor-assay potency score (higher = more potent) was -0.833. Sequence TTATAAAAACAACAATTCCATC has a sensor-assay potency score (higher = more potent) of -1.34. For TTATTTAGGAAGGACTTTGATT, the sensor-assay potency score (higher = more potent) was -0.522. Work on TAGTGCTTGCTTAACCAGGTTC yielded a sensor-assay potency score (higher = more potent) of -0.37. TTCTCTTCTTGTAATTCTGAAC gave a sensor-assay potency score (higher = more potent) of -1.11. TTTATTTAGCACTAAAATCAAA showed a sensor-assay potency score (higher = more potent) of -1.42. Sequence TTCTATGCAATAATGTTGCAAA has a sensor-assay potency score (higher = more potent) of -0.524. For TCTTCTTGTAATTCTGAACGAG, the sensor-assay potency score (higher = more potent) was -0.383. With TTTCTCTTCTTGTAATTCTGAA the sensor-assay potency score (higher = more potent) was -0.125. TTTCTTTCTCAACCTGAGGTTG was tested, and the sensor-assay potency score (higher = more potent) was -0.934. With TAGTGAAACTGTACATCTGAAG the sensor-assay potency score (higher = more potent) was -1.07.
Note: reference of the scale not given here.
